Compound activity deposited in PubChem by National Center for Advancing Translational Sciences (NCATS).
Casp1 inh = qHTS Assay for Allosteric/Competitive Inhibitors of Caspase-1 | P29466 | Caspase-1 enzyme, Ac-WEHD-AFC fluorogenic rate | AID 900, 2007 | Potency, µM (highest dose often 57.5 µM), usual class: inhibitors | 0.03% of 75,000 active
GBA activity = Glucocerebrosidase; Potency, µM; 1.1% of 48,000 active; AID 360, 2006; purified enzyme, resorufin glucoside fluorescence (screen aimed at inhibitors), 20 min; in the data active = potency below about 15 µM; inconclusive = mostly about 16 µM to 33 µM;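 also: the screen sought inhibitors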
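Compounds titrated against 0.2 nM normal enzyme, 30 uM resorufin beta-D-glucopyranoside substrate, citrate/phosphate buffer with taurocholate and tween-20, pH 5.9. Reaction ran 20 min at room temperature; fluorescence (Ex 548/Em 600) gave AC50.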
Luciferase inh = qHTS Assay for Inhibitors of Firefly Luciferase. AID 411, 2009. Luciferin 4-monooxygenase (Photinus pyralis), P08659. purified firefly luciferase, luminescence, 8 min. 2.2% of 72,000 active. Potency, µM (series often up to 57.1 µM), actives largely listed as inhibitors; also: nearly all actives have a fitted effect of over 40% in size
Target sequence (P08659 whole entry, looked up): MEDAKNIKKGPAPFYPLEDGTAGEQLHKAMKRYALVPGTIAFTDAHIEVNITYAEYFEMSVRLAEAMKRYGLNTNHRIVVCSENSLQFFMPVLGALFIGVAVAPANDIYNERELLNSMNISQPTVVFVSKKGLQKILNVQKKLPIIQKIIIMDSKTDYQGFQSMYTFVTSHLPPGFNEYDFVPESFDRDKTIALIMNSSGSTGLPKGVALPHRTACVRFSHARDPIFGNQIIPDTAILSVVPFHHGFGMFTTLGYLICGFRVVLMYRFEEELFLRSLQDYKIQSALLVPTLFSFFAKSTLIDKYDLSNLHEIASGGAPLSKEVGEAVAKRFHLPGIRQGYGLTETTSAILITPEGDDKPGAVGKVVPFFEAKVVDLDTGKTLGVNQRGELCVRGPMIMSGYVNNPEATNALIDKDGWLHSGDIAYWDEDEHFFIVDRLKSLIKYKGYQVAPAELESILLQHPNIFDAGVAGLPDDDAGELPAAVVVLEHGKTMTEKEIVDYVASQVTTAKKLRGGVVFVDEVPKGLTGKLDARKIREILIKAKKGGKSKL
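Luminescence read-out after 8 min at room temperature; enzyme reaction used luciferin plus 10 uM ATP (linear range) in imidazole buffer pH 7.2 with KCl, MgCl2, Tween 20 and BSA. Each sample was run as a titration.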
Casp7 inh = qHTS Assay for Allosteric/Competitive Inhibitors of Caspase-7; 0.02% of 75,000 active; AID 889, 2007; recombinant caspase-7, Ac-DEVD-AFC fluorescence rate; P55210; Potency, µM (doses to about 57.5 µM), actives largely listed as inhibitors; active = well fitted inhibition curve with a large enough effect in the main read-out, with a control signal flat, not every such curve was filed as active; inconclusive = small, poorly fitted or top-dose-only effect, or a change in a side signal
PK Bst = Pyruvate Kinase; purified pyruvate kinase, luminescence ATP production; ribose 5-phosphate activator present at AC10; Potency, µM; 1.2% of 51,000 active; AID 361, 2006; in the data active = potency below about 11 µM; inconclusive = mostly about 12 µM to 25 µM;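 the screen sought inhibitors and activators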
Large screens that a line does not name were inactive. Rows were chosen to be rich in hits. Some 3.1% of all compounds tested hit in one or more screens of this group. Unless noted, calls follow the shape of the dose curve; as a rule, active = well fitted inhibition curve with a large enough effect; inconclusive = small, poorly fitted or top-dose-only effect; inactive = flat fitted curve, though single readings scatter.

CCCCCCCN	none (no result: GBA activity, Luciferase inh, PK Bst)
CC(C)N(C)C	none (no result: GBA activity, Luciferase inh, PK Bst)
Cc1occc1C(=O)Nc1ccc2c(c1)CCC2	Luciferase inh 25µM (no result: PK Bst)
COC(=O)Cc1cc(=O)[nH]c(Nc2nc3ccccc3o2)n1	Luciferase inh 16µM (no result: GBA activity, PK Bst)
CN(C)CC(CN(C)C)c1ccccn1	none (no result: GBA activity, PK Bst)
CC(C)(C(=O)O)c1ccc([C@@H](O)CCCN2CCC(C(O)(c3ccccc3)c3ccccc3)CC2)cc1	none (no result: GBA activity, PK Bst)
CCN(CC)S(=O)(=O)c1ccc(NC(=O)Cn2c(=O)oc3ccccc32)cc1	GBA activity 8.47
Oc1c(-c2cc(-c3ccco3)[nH]n2)ccc2ccccc12	Luciferase inh 7.94µM, PK Bst 8.33
C[N@+]1(CCC(=O)c2ccccc2)CC[C@H]2CC[C@H](C2)C1	none (no result: GBA activity, PK Bst)
CCCCOc1ccc(C(=O)NC)cc1	none
Cc1cc2nc(SCCN3CCCC3)[nH]c2cc1C	none (no result: GBA activity, PK Bst)
CC(C)(N)C(=O)N[C@@H]1C(=O)N2[C@@H]1SC(C)(C)[C@H]2C(=O)O	none (no result: GBA activity, PK Bst)
Cc1cccc(NC(=O)c2ccc(NS(=O)(=O)c3c(C)noc3C)cc2)c1	GBA activity 12
c1ccc(CN2CCN(c3nc(-c4ccccc4)nc(-n4ccnc4)n3)CC2)cc1	PK Bst 4.4 (no result: GBA activity)
CC(C)Nc1ncnc2c1cnn2-c1ccc(Cl)cc1	Luciferase inh 2.51µM (no result: GBA activity, PK Bst)
CCCCCOc1ccc(CN2CCOCC2)cc1Cl	Luciferase inh 25µM (no result: GBA activity, PK Bst)
CN(C(=O)c1ccccc1C(=O)O)C1CC(C)(C)NC(C)(C)C1	none (no result: GBA activity, PK Bst)
CC1CC(C)(C)Nc2ccc(OC(=O)c3ccco3)cc21 (centres undefined)	Luciferase inh 12.6µM (no result: GBA activity, PK Bst)
Cc1cc(NS(=O)(=O)c2ccc(NC(=O)c3ccco3)cc2)no1	none
COc1cc(/C=N/NC(=O)c2cc(-c3ccccc3)n[nH]2)cc(OC)c1OC	none (no result: GBA activity, Luciferase inh, PK Bst)
Cc1ccc(C)c(CSc2nnc(-c3cccnc3)n2N)c1	GBA activity 4.18
c1ccc(-c2nc(-n3ccnc3)nc(-n3ccnc3)n2)cc1	PK Bst 0.94
CC#C[C@@]1(O)CC[C@@H]2[C@@H]3CCC4=CC(=O)CCC4=C3[C@@H](c3ccc(N(C)C)cc3)C[C@]21C	none (no result: Casp1 inh, GBA activity, Casp7 inh, PK Bst)
CCCCn1cnc2c(SC)ncnc21	none (no result: GBA activity, PK Bst)
Cn1ccnc1SCC(=O)c1cc2ccccc2o1	none
O=c1c2ccccc2nnn1CSc1nnc(-c2ccc3c(c2)OCO3)o1	GBA activity 8.81
Cc1ccc(-n2c(SCC(=O)Nc3ccc4c(c3)OCO4)nnc2-c2cccs2)cc1	GBA activity 9.3
COc1ccc(-n2c(C)cc(C(=O)CSc3nn4c(=O)c(C(C)(C)C)nnc4s3)c2C)cc1	Luciferase inh 2µM
NC(=O)c1ccc(-c2nc(-c3ccc4c(c3)OCO4)c(-c3ccccn3)[nH]2)cc1	Luciferase inh 7.9µM (no result: GBA activity, PK Bst)
COc1ccc(-c2cc(C(=O)N/N=C\c3cc(OC)c(OC)c(OC)c3)[nH]n2)cc1	none (no result: GBA activity, Luciferase inh, PK Bst)
COC(=O)c1sccc1NC(=O)c1ccc2c(c1)OCO2	none (no result: GBA activity, PK Bst)
CCC(=O)Nc1cc2nn(-c3ccc(OC)cc3)nc2cc1C	Luciferase inh 1.26µM, PK Bst 3.44
O=C(CN1CCN(S(=O)(=O)c2cc(Cl)ccc2Cl)CC1)Nc1ccc2c(c1)OCCO2	GBA activity inconclusive, PK Bst 4.74
Cc1nc2cc(NC(=O)Nc3nccs3)ccc2n1C	Luciferase inh 6.3µM, PK Bst 11 (no result: GBA activity)
O=C(CSc1nnc(-c2cccs2)n1-c1ccccc1)NCc1ccc2c(c1)OCO2	none
CC1C(O)=C(c2nc3ccccc3[nH]2)C(=N)N1c1ccccc1 (centres undefined)	Luciferase inh 25µM (no result: PK Bst)
Cn1c(SCC(=O)c2ccc3c(c2)OCO3)nnc1-c1ccccn1	none
CCCCOc1ccc(C(=O)Nc2ccncc2)cc1	GBA activity 6.2 (no result: PK Bst)
CC(C)(C)c1ccc(OCC2CO2)cc1 (centres undefined)	none (no result: GBA activity, Luciferase inh, PK Bst)
CO/N=C(\C(=O)N[C@@H]1C(=O)N2C(C(=O)O)=C(CSc3nc(=O)c(O)nn3C)CS[C@@H]12)c1csc(N)n1	none (no result: GBA activity, PK Bst)
CN(C)c1ccc(N=Nc2cccc3ccoc23)cc1	Luciferase inh 4µM (no result: GBA activity, PK Bst)
COC(=O)[C@H]1[C@@H]2C[C@H]3c4[nH]c5ccccc5c4CCN3C[C@@H]2CC[C@@H]1O	none (no result: Casp1 inh, GBA activity, Casp7 inh, PK Bst)
Nc1nc(CSc2ncn(-c3ccccc3)n2)cs1	Luciferase inh 25µM (no result: PK Bst)
COc1ccc(C(=O)Nc2cc(OC)cc(OC)c2)cc1	Luciferase inh 4µM (no result: GBA activity, PK Bst)
Cc1cc(C(=O)Nc2ccc3c(c2)OCCO3)c(C)o1	Luciferase inh 16µM
O=C(Nc1ccc(C(=O)Oc2ccccc2)c(O)c1)c1ccco1	Luciferase inh 25µM
CCC[C@H](Sc1nc(N)nc2nc[nH]c12)C(=O)O	none (no result: GBA activity, PK Bst)
C/C=C1\C(=O)C[C@H]2[C@@H]3CCC4=CC(=O)CC[C@]4(C)[C@H]3CC[C@]12C	none (no result: GBA activity, Luciferase inh, PK Bst)
COc1cc(NC(=O)c2ccc(NS(=O)(=O)c3c(C)noc3C)cc2)cc(OC)c1	GBA activity 11
Cc1ccc(OC2C(O)COC2/C=C/C#Cc2ccc(C(C)(C)C)cc2)cc1 (centres undefined)	none (no result: GBA activity, Luciferase inh, PK Bst)
Cc1nc2cc(NC(=O)NCc3ccco3)ccc2n1C	GBA activity inconclusive
C/C(CC/C(C)=N/O)=N/O	none (no result: GBA activity, PK Bst)
CCOc1ccc(-c2nnc(N)o2)cc1	none (no result: PK Bst)
O=C(COc1ccc(F)cc1Br)N1CCc2ccccc21	Luciferase inh 7.94µM
COc1ccc(C(=O)c2oc3ccc(OC)cc3c2N)cc1	Luciferase inh 10µM (no result: GBA activity, PK Bst)
CCOC(=O)c1ccc(NC(=O)N2CCN(CCc3ccccc3)CC2)cc1	Luciferase inh 25.1µM (no result: PK Bst)
C[C@H](NCCN(C)C)[C@@H]1CCC2C3CCc4cc(O)ccc4[C@H]3CCC21C (some centres undefined)	none (no result: GBA activity, PK Bst)
Cc1ccc(C)c(S(=O)(=O)N2CCC(c3nc4c(nnn4Cc4ccc(F)cc4)c(=O)[nH]3)CC2)c1	GBA activity 7.11
NC1=N[C@H](c2ccc(Cl)cc2)N(c2ccc(S(=O)(=O)Nc3ncccn3)cc2)C(N)=N1	none (no result: GBA activity, PK Bst)
Cn1ccnc1SCC(=O)Nc1ccc2ccccc2c1	Luciferase inh 13µM (no result: GBA activity)
CC(C)(C)[C@@]1(O)CCN2C[C@@H]3c4ccccc4CCc4cccc(c43)[C@@H]2C1	none (no result: GBA activity, PK Bst)
COc1ccc(-c2cn3c(C)c(C(=O)Nc4cccc(NC(C)=O)c4)sc3n2)cc1	GBA activity inconclusive, Luciferase inh 13µM
COCC(C)NC(=O)c1noc2c1CCc1cc(OC)ccc1-2 (centres undefined)	Luciferase inh inconclusive (no result: PK Bst)
COc1ccc(-c2cc(C(=O)OCC(=O)N(C)C)c3ccccc3n2)cc1	Casp1 inh inconclusive, Luciferase inh 20µM, PK Bst 9.83
Cc1ncoc1C(=O)Nc1ccc2c(c1)OCCO2	Luciferase inh 20µM (no result: PK Bst)
CCOc1ccc(NC(=O)c2ccco2)cc1	Luciferase inh 13µM
Cc1ccc(Cn2nnc3c(=O)[nH]c(C4CCN(S(=O)(=O)c5ccc(F)cc5)CC4)nc32)cc1	GBA activity 5.49
COCCNC(=O)c1noc2c1CCc1cc(OC)ccc1-2	Luciferase inh 13µM (no result: PK Bst)
